From PubChem BioAssay (Tox21)
“And” between values parts separate entries of the source, which are not always exact repeats. Equal values may be shown once. The source holds several records for some structures; these can differ, active in one and inactive in another. The source made the active and inactive calls. A call without a number means that no potency is given here. Unless noted, calls follow the shape of the dose curve; as a rule, active = well fitted curve in the direction sought with a large enough effect in the repeat runs; inconclusive = weak or mixed curves; inactive = no such curve, though single readings can be large; an effect the other way counts as inactive or inconclusive.

Key:
[1] = qHTS assay to identify small molecule antagonists of the glucocorticoid receptor (GR) signaling pathway - cell viability counter screen (AID 720693); also: nearly all actives have a fitted effect of over 55% in size; also: potency is read from the fitted curve at half-maximal effect
[2] = qHTS assay for identifying genotoxic compounds that show differential cytotoxicity against isogenic chicken DT40 cell lines with known DNA damage response pathways - wild type cell line (AID 743012); also: nearly all actives have a fitted effect of over 60% in size; also: potency is read from the fitted curve at half-maximal effect
Method in brief: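 Cytotoxicity in repair-proficient parental chicken DT40 cells serves as the comparator for Rad54/Ku70- and Rev3-deficient lines. Cells were exposed to compounds for 40 h at 37 C/5% CO2, and ATP-based luminescence (CellTiter-Glo) measured viability.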

[3] = qHTS assay for identifying genotoxic compounds that show differential cytotoxicity against isogenic chicken DT40 cell lines with known DNA damage response pathways - Rev3 mutant cell line (AID 743014); also: nearly all actives have a fitted effect of over 55% in size; also: potency is read from the fitted curve at half-maximal effect
[4] = qHTS assay for identifying genotoxic compounds that show differential cytotoxicity against isogenic chicken DT40 cell lines with known DNA damage response pathways - Rad54/Ku70 mutant cell line (AID 743015); also: nearly all actives have a fitted effect of over 60% in size; also: potency is read from the fitted curve at half-maximal effect
[5] = qHTS assay to identify small molecule antagonists of the androgen receptor (AR) signaling pathway - cell viability counter screen (AID 743033; also: nearly all actives have a fitted effect of over 45% in size; also: potency is read from the fitted curve at half-maximal effect)
[6] = qHTS assay to identify small molecule antagonists of the androgen receptor (AR) signaling pathway using the MDA cell line - cell viability counter screen (AID 743041; also: nearly all actives have a fitted effect of over 45% in size; also: potency is read from the fitted curve at half-maximal effect)
Method in brief: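 qHTS viability read-out; MDA-kb2 AR-luc; R1881-stimulated; 16 h exposure at 37C, 0% CO2; CellTiter-Fluor, 30 min; fluorescence intensity.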

[7] = qHTS assay to identify small molecule antagonists of the thyroid receptor (TR) signaling pathway - cell viability counter screen (AID 743064); also: nearly all actives have a fitted effect of over 50% in size; also: potency is read from the fitted curve at half-maximal effect
Method in brief: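 Rat GH3 pituitary tumor cells stably expressing two TR response elements driving luciferase were plated, rested 4 h, then dosed with library compounds and T3 (1 nM final). After 23.5 h at 37 °C, CellTiter-Fluor was added for 30 min and fluorescence recorded.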

[8] = target: Estrogen receptor (Homo sapiens) (UniProt P03372); test: qHTS assay to identify small molecule antagonists of the estrogen receptor alpha (ER-alpha) signaling pathway (AID 743069; active = well fitted curve in the direction sought with a large enough effect in the signal ratio in the repeat runs, not every such curve was filed as active; inconclusive = weak or mixed curves, or effect the other way; inactive = no such curve, though single readings can be large or run the other way; the % refers to the signal ratio; also: potency is read from the fitted curve at half-maximal effect)
Estrogen receptor (Homo sapiens), sequence (P03372 whole entry, looked up): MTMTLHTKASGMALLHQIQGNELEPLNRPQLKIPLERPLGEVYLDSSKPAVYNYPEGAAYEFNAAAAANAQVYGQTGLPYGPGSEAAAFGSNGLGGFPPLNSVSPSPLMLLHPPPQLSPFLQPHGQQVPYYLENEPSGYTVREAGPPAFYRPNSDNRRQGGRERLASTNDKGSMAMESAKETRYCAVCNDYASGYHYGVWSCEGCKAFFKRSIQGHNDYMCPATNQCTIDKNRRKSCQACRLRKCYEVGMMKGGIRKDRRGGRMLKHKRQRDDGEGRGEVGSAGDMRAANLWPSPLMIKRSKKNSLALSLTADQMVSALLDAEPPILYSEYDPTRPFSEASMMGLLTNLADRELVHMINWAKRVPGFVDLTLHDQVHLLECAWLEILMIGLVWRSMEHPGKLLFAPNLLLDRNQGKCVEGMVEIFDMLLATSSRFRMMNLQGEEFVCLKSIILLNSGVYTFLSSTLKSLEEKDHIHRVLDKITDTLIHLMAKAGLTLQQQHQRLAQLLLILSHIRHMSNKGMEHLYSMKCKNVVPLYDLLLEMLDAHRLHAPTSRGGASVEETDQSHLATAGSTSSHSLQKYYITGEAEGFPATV
Method in brief: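 Screening used a UAS-driven beta-lactamase reporter integrated into HEK293 cells expressing ER-alpha, stimulated with 17beta-estradiol alongside test compounds over 18 hr at 37C; signal came from LiveBLAzer B/G FRET fluorescence.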

[9] = qHTS assay to identify small molecule antagonists of the estrogen receptor alpha (ER-alpha) signaling pathway - cell viability counter screen (AID 743074; calls by dose curve; also: nearly all actives have a fitted effect of over 45% in size; also: potency is read from the fitted curve at half-maximal effect)
[10] = target: Estrogen receptor (Homo sapiens) (UniProt P03372); test: qHTS assay to identify small molecule agonists of the estrogen receptor alpha (ER-alpha) signaling pathway (AID 743075; calls by dose curve; also: potency is read from the fitted curve at half-maximal effect)
[11] = target: Estrogen receptor (Homo sapiens) (UniProt P03372); test: qHTS assay to identify small molecule agonists of the estrogen receptor alpha (ER-alpha) signaling pathway using the BG1 cell line (AID 743079); also: nearly all actives have a fitted effect of over 20% in size; also: potency is read from the fitted curve at half-maximal effect
[12] = qHTS assay to identify small molecule antagonists of the estrogen receptor alpha (ER-alpha) signaling pathway using the BG1 cell line (AID 743080; calls by dose curve; also: nearly all actives have a fitted effect of over 25% in size; also: potency is read from the fitted curve at half-maximal effect)
Method in brief: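 Antagonist mode: compounds in DMSO were pinned onto BG1-Luc-4E2 cells alongside 17beta-estradiol agonist, incubated 21.5 h, and ERE-driven luciferase measured with ONE-Glo. Cytotoxicity was multiplexed using CellTiter-Fluor fluorescence.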

[13] = qHTS assay to identify small molecule antagonists of the estrogen receptor alpha (ER-alpha) signaling pathway using the BG1 cell line - cell viability counter screen (AID 743081);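 also: compound given together with 17beta-estradiol as the ER stimulus; nearly all actives have a fitted effect of over 45% in size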; also: potency is read from the fitted curve at half-maximal effect
Aromatase (Homo sapiens) = Aromatase (Homo sapiens) (UniProt P11511); test: qHTS assay to identify aromatase inhibitors (AID 743083); also: nearly all actives have a fitted effect of over 55% in size; also: potency is read from the fitted curve at half-maximal effect
Aromatase (Homo sapiens), sequence (P11511 whole entry, looked up): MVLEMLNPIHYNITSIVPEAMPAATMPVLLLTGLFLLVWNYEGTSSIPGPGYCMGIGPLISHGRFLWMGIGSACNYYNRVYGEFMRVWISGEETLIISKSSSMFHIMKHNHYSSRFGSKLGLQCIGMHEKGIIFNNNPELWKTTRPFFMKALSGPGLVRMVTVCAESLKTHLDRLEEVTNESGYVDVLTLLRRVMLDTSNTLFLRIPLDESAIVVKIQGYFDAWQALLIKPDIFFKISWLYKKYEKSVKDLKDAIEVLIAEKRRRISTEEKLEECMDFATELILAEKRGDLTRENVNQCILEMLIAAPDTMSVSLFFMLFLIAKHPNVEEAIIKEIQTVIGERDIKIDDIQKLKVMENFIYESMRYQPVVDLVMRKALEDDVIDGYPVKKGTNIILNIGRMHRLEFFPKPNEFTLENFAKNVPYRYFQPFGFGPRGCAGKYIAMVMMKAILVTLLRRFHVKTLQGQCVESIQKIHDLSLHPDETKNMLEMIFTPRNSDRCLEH

[14] = qHTS assay to identify small molecule antagonists of the thyroid receptor (TR) signaling pathway (AID 743065); also: nearly all actives have a fitted effect of over 55% in size; also: potency is read from the fitted curve at half-maximal effect
Method in brief: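 GH3.TRE-Luc rat pituitary cells carrying two TR response elements driving luciferase were plated for 4 h, given compound plus 1 nM T3 (final), and incubated 23.5 h at 37 C. ONE-Glo luminescence measured reporter inhibition; CellTiter-Fluor fluorescence tracked cytotoxicity.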

[15] = tested on: thyroid hormone receptor (rat, GH3 cells); test: qHTS assay to identify small molecule agonists of the thyroid receptor (TR) signaling pathway (AID 743066; calls by dose curve)
[16] = target: Androgen receptor (Homo sapiens) (UniProt P10275); test: qHTS assay to identify small molecule agonists of the androgen receptor (AR) signaling pathway (AID 743036; active = well fitted activation curve with a large enough effect in the signal ratio in the repeat runs, with a control signal flat, not every such curve was filed as active; inconclusive = weak or mixed curves, or effect the other way; inactive = no such curve, though single readings can be large or run the other way; the % refers to the signal ratio)
Androgen receptor (Homo sapiens), sequence (P10275 whole entry, looked up): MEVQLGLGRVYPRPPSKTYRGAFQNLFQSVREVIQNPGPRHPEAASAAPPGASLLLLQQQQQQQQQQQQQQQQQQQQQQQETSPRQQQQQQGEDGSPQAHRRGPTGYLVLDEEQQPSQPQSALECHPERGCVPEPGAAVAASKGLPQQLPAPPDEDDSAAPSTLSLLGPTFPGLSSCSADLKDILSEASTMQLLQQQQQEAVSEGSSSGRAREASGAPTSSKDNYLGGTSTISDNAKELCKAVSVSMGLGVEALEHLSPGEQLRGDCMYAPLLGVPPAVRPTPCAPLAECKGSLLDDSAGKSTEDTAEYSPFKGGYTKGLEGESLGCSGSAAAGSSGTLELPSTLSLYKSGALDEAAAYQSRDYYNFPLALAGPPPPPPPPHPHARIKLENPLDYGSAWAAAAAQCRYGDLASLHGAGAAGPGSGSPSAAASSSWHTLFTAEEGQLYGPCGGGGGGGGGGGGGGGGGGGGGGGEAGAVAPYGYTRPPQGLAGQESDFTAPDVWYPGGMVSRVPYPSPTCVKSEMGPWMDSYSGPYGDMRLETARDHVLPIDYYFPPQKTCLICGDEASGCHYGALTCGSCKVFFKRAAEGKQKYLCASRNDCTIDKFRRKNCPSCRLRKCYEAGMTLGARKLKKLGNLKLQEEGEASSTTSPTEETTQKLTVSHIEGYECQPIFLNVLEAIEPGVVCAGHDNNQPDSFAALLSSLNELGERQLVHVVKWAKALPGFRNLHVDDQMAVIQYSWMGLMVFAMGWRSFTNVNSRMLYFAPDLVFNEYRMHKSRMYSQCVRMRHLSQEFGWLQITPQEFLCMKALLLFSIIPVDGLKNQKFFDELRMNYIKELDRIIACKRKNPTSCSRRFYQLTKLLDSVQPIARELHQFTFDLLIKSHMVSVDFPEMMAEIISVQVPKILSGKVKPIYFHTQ
Method in brief: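 Quantitative HTS of the Tox21 10K library in HEK293 cells bearing a stably integrated UAS-controlled beta-lactamase reporter. Compound exposure lasted 16 h at 37C. Reporter activity was detected by FRET substrate fluorescence after 2 h at room temperature.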

[17] = target: Androgen receptor (Homo sapiens) (UniProt P10275); test: qHTS assay to identify small molecule agonists of the androgen receptor (AR) signaling pathway using the MDA cell line (AID 743040; also: nearly all actives have a fitted effect of over 20% in size); settings: MDA-kb2 AR-luc cells, MMTV luciferase, 16 h; activity change: at 70.3 µM (top of the series), stronger effect = higher value
Method in brief: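 Agonist activity is measured as luciferase luminescence in human MDA-kb2 cells whose MMTV reporter responds to both AR and GR. Compounds in DMSO incubate 16 h at 37C, 0% CO2, and ONE-Glo is read after 30 min.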

[18] = target: Androgen receptor (Homo sapiens) (UniProt P10275); test: qHTS assay to identify small molecule antagonists of the androgen receptor (AR) signaling pathway using the MDA cell line (AID 743042; also: nearly all actives have a fitted effect of over 55% in size; also: potency is read from the fitted curve at half-maximal effect)
Method in brief: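 MDA-kb2 cells (human breast carcinoma, stably carrying an MMTV-luciferase reporter responsive to AR and GR) were plated at 3,000 cells/well and preincubated 5 hr at 37C, then given compound plus R1881 agonist for 16 h. ONE-Glo luminescence was read.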

[19] = target: Androgen receptor (Homo sapiens) (UniProt P10275); test: qHTS assay to identify small molecule antagonists of the androgen receptor (AR) signaling pathway (AID 743035; active = well fitted inhibition curve with a large enough effect in the signal ratio in the repeat runs, not every such curve was filed as active; inconclusive = weak or mixed curves, or effect the other way; inactive = no such curve, though single readings can be large or run the other way; the % refers to the signal ratio; also: potency is read from the fitted curve at half-maximal effect)
Method in brief: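 Steps: seed AR-UAS-bla GripTite HEK293 cells, incubate 4 h at 37C; pin in test compound, then add agonist R1881; incubate 16 h at 37C; add LiveBLAzer B/G FRET substrate, 2 h at room temperature; read fluorescence.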

SMILES	Potency [1]	Potency [2]	Potency [3]	Potency [4]	Potency [5]	Potency [6]	Potency [7]	Potency [8]	Potency [9]	Potency [10]	Potency [11]	Potency [12]	Potency [13]	Potency (Aromatase (Homo sapiens))	Potency [14]	Potency [15]	Potency [16]	Potency [17]	Potency [18]	Potency [19]
c1nc[nH]n1	inactive	inactive	inactive	inactive	inactive	inactive	inactive	inactive	inactive	inactive	inactive	inactive	inactive	inactive	–	–	–	–	–	–
CCC(C)(c1ccc(O)cc1)c1ccc(O)cc1	inactive	27.3 µM (active)	61.1 µM (active) and 34.4 µM (active)	30.6 µM (active)	inactive	inactive	–	616 nM [inconclusive] (active) and 309 nM [inconclusive] (active)	inactive	195 nM [inconclusive] (active) and 1.95 µM [inconclusive] (active)	243 nM (active) and 273 nM (active)	inactive	inactive	61.1 µM (active) and inactive	61.1 µM (active)	inactive	–	–	–	–
C#CCOS(=O)OC1CCCCC1Oc1ccc(C(C)(C)C)cc1 (stereo not given)	21.9 µM (active)	6.12 µM (active) and 2.73 µM (active)	3.86 µM (active) and 2.17 µM (active)	4.33 µM (active) and 2.43 µM (active)	174 nM (active) and 1.74 µM (active)	4.33 µM (active)	6.86 µM (active)	–	–	inactive and 2.75 µM [inconclusive] (active)	–	9.7 µM (active)	27.3 µM (active)	15.4 µM (active) and 6.86 µM (active)	4.33 µM (active)	inactive	–	–	–	–
CCCCN(CC)c1c([N+](=O)[O-])cc(C(F)(F)F)cc1[N+](=O)[O-]	inactive	inactive	inactive	inactive	inactive	inactive	54.5 µM (active)	–	inactive	–	–	–	inactive	inactive	–	inactive	–	–	–	–
O=C(NC(=O)c1c(F)cccc1F)Nc1ccc(Cl)cc1	inactive	inactive	inactive	inactive	inactive	inactive	inactive	inactive	inactive	inactive	inactive and 2.43 µM (active)	–	inactive	inactive	inactive	inactive	–	–	–	–
CCC(C)c1ccc(O)cc1 (stereo not given)	inactive	inactive	inactive and 61.1 µM (active)	inactive and 43.3 µM (active)	inactive	inactive	inactive	–	inactive	–	–	–	inactive	–	inactive	inactive	–	–	–	–
CCCCC(CC)COC(=O)c1ccc(C(=O)OCC(CC)CCCC)c(C(=O)OCC(CC)CCCC)c1 (stereo not given)	inactive	inactive	inactive	inactive	inactive	inactive	–	–	inactive	–	–	–	inactive	inactive	inactive	inactive	inactive	inactive	inactive	–
CC(C)=CC1C(C(=O)OCc2coc(Cc3ccccc3)c2)C1(C)C (stereo not given)	inactive	inactive and 38.5 µM (active)	inactive and 54.4 µM (active)	inactive and 43.2 µM (active)	inactive	inactive	inactive	inactive	inactive	inactive	inactive	inactive	inactive	inactive	–	inactive	–	–	–	–
O=[N+]([O-])c1c(Cl)c(Cl)c(Cl)c(Cl)c1Cl	inactive	61.1 µM (active)	inactive	inactive and 61.1 µM (active)	inactive	inactive	54.5 µM (active)	inactive	inactive	inactive	inactive	inactive	inactive	inactive and 61.1 µM (active)	–	inactive	inactive	inactive	inactive and 43.3 µM (active)	–
CCOCN(C(=O)CCl)c1c(C)cccc1CC	inactive	51.4 µM (active) and 17.2 µM (active)	7.27 µM (active) and 6.11 µM (active)	20.5 µM (active) and 7.7 µM (active)	inactive	inactive	inactive	24.5 µM [inconclusive] (active)	inactive	inactive	inactive	inactive	inactive	28.9 µM (active) and 54.5 µM (active)	64.8 µM (active) and 61.1 µM (active)	inactive	–	–	–	–
CCN(CC)C(=O)SCc1ccc(Cl)cc1	inactive	43.3 µM (active)	21.7 µM (active)	24.3 µM (active)	inactive	inactive	inactive	inactive	inactive	inactive	inactive	inactive	inactive	inactive	inactive	inactive	–	–	–	–
Nc1ccncc1	inactive	inactive	inactive	inactive	inactive	inactive	inactive	inactive	inactive	inactive	inactive	inactive	inactive	inactive	inactive	inactive	inactive	inactive	inactive	inactive
CC(C)NC(C)C	inactive	inactive	inactive	inactive	inactive	inactive	inactive	inactive	inactive	inactive	inactive	inactive	inactive	inactive	inactive	inactive	–	–	–	–
CNC(=O)N(C)c1nnc(C(C)(C)C)s1	inactive	inactive	inactive	inactive	inactive	inactive	inactive	inactive	inactive	inactive	inactive	inactive	inactive	inactive	inactive	inactive	–	–	–	–
C1=Cc2cccc3cccc1c23	inactive	inactive	60.1 µM (active)	inactive	inactive	inactive	inactive	–	inactive	–	–	–	inactive	inactive	inactive	inactive	–	–	–	–
O=C(O)CC[N+](=O)[O-]	inactive	70.8 µM (active) and inactive	inactive	inactive	inactive	inactive	inactive	–	inactive	–	–	–	inactive	inactive	inactive	inactive	inactive	inactive	inactive	inactive
COP(=O)(OC)OC	inactive	inactive	inactive	inactive	inactive	inactive	inactive	inactive	–	inactive	inactive	inactive	inactive	inactive	inactive	inactive	inactive	inactive	inactive	inactive
OCC(O)CO	inactive	inactive	inactive	inactive	inactive	inactive	–	inactive	inactive	inactive	inactive	inactive	inactive	inactive	inactive	inactive	–	–	–	–
c1ccc(P(c2ccccc2)c2ccccc2)cc1	inactive	55.5 µM (active) and 61.1 µM (active)	12.4 µM (active) and 61.1 µM (active)	19.7 µM (active) and 54.5 µM (active)	inactive	inactive	inactive	inactive	inactive	inactive	inactive	inactive	inactive	inactive	–	inactive	–	–	–	–
Nn1cnnc1	inactive	inactive	inactive	inactive	inactive	inactive	inactive	inactive	inactive	inactive	inactive	inactive	inactive	inactive	inactive	inactive	–	–	–	–
COc1ccc(C(CN(C)C)C2(O)CCCCC2)cc1 (stereo not given)	inactive	inactive	inactive	inactive	inactive	inactive	inactive	–	inactive	–	–	–	inactive	inactive	inactive	inactive	–	–	–	–
COC(=O)c1sccc1S(=O)(=O)NC(=O)Nc1nc(C)nc(OC)n1	inactive	inactive	inactive	inactive	inactive	inactive	–	inactive	inactive	inactive	inactive	inactive	inactive	inactive	inactive	inactive	–	–	–	–
CCCCC(CC)COC(=O)Cl (stereo not given)	inactive	inactive	inactive	inactive	inactive	inactive	inactive	inactive	inactive	inactive	inactive	inactive	inactive	inactive	inactive	inactive	–	–	–	–
C=C(C)[C@H]1Cc2c(ccc3c2O[C@@H]2COc4cc(OC)c(OC)cc4[C@@H]2C3=O)O1	inactive	59.6 nM (active) and 19.6 nM (active) and 8.6 nM (active)	119 nM (active) and 11 nM (active) and 8.6 nM (active)	75 nM (active) and 9.8 nM (active) and 8.6 nM (active)	62.5 nM (active) and 38.9 nM (active)	393 nM (active) and 39.1 nM (active) and 30.6 nM (active)	–	–	67.4 nM (active) and 44.2 nM (active)	–	–	–	7.8 µM (active) and 38.6 µM (active)	15 µM (active) and 34.8 µM (active) and 34.4 µM (active)	237 nM (active) and 34.8 nM (active) and 61.1 nM (active)	inactive	inactive	inactive	188 nM (active) and 24.7 nM (active) and 9.7 nM (active)	756 nM (active) and 279 nM (active)
ClC1C(Cl)C(Cl)C(Cl)C(Cl)C1Cl (stereo not given)	inactive	inactive and 54.5 µM (active)	inactive and 48.6 µM (active) and 24.3 µM (active)	inactive and 48.6 µM (active) and 17.2 µM (active)	inactive	inactive	inactive	–	inactive	–	–	–	inactive	inactive and 54.5 µM (active)	–	inactive	–	–	–	–
CNC(=O)Oc1cccc2c1OC(C)(C)O2	inactive	inactive	inactive	inactive	inactive	inactive	inactive	–	inactive	inactive	inactive	inactive	inactive	inactive	–	–	–	–	–	–
